Inconclusive results are not listed. Calls of active or inactive are those of the source. Calls come from the whole dose curve; as a rule, active = well fitted activation curve with a large enough effect in the repeat runs; inconclusive = weak or mixed curves; inactive = flat fitted curve, though single readings scatter.
Assay: A CellTox Green Cytotoxicity Assay to monitor cytotoxicity in HepG2 cells - 24 hour (AID 1224878); note: nearly all actives have a fitted effect of over 45% in size
Settings: CellTox Green fluorescence; series mostly up to 76.8 µM; cytotoxicity: at the top concentration
How it was run: (§1)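 Fluorescent DNA-binding dye, 600 HepG2 cells/well, 5 h preincubation then compound in DMSO; same plates read at 0–40 h, 37 C.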
% is set by controls: 0 for no effect and ±100 for the full control effect; potency is the fitted concentration of half-maximal effect.

Row | Structure (SMILES) | cytotoxicity | Potency
1 | CC(COCCO)OCCO (centres undefined) | 0.405% (inactive) | 
2 | CCC(C)(C)CC | 0.587% (inactive) | 
3 | CCN(CC)CCNc1ccc(CNC=O)c2sc3ccc(OC)cc3c(=O)c12 | -5.96% (inactive) | 
4 | CC[N+](C)(CC)CCOC(=O)C(O)(c1ccccc1)C1CCCCC1 (centres undefined) | -13.2% [at 35.3 µM] (inactive) | 
5 | CN1CCC(N(Cc2cccs2)c2ccccc2)CC1 |  | 10.7 µM (active)
6 | C=C(C)C(=O)OCC | 1.44% (inactive) | 
7 | NCCCN1CCOCC1 | -0.0281% (inactive) | 
8 | NC(=O)C(c1ccccc1)(c1ccccc1)[C@@H]1CCN(CCc2ccc3c(c2)CCO3)C1 |  | 21.3 µM (active)
9 | CC(=O)[O][Al][O]C(C)=O | -14.5% (inactive) | 
10 | CCCCOC(=O)CCCCCCCC(=O)OCCCC | -0.0509% (inactive) | 
11 | CCCCC(CC)COC(=O)CCCCCCCCC(=O)OCC(CC)CCCC (centres undefined) | -3.2% (inactive) | 
12 | CN(C)CCOC(c1ccccc1)c1ccc(Br)cc1 (centres undefined) |  | 23.9 µM (active)
13 | O=C(OCCCCCCOC(=O)c1ccccc1)c1ccccc1 | 0.0074% (inactive) | 
14 | C[Si](C)(CCCN)O[Si](C)(C)CCCN | -2.86% (inactive) | 
15 | CCC(C)O (centres undefined) | 2.41% (inactive) | 
16 | Cc1ncc(CO)c(C=O)c1O | 0.596% [at 35.3 µM] (inactive) | 
17 | OC[C@H]1O[C@@H](OCCc2ccc(O)cc2)[C@H](O)[C@@H](O)[C@@H]1O | -4.05% [at 35.3 µM] (inactive) | 
18 | Nc1ccc([N+](=O)[O-])c(C(F)(F)F)c1 | -13.2% [at 35.3 µM] (inactive) | 
19 | O=C(O)c1nc(Cl)c(Cl)c(Cl)c1Cl | -3.2% (inactive) | 
20 | C[C@@H](c1ncncc1F)C(O)(Cn1cncn1)c1ccc(F)cc1F (some centres undefined) | -10.7% [at 35.3 µM] (inactive) | 
21 | OC(C#CCN1CCCC1)(c1ccccc1)c1ccccc1 | 8.25% [at 35.3 µM] (inactive) | 
22 | CCC(Cl)CCC(Cl)C(Cl)CC(Cl)C(Cl)C(Cl)CCl (centres undefined) | -1.58% (inactive) | 
23 | O=[N+]([O-])c1ccc(NCCO)c(OCCO)c1 | -0.457% (inactive) | 
24 | CCCCC/C=C\C/C=C\CCCCCCCC(=O)NC(C)c1ccccc1 (centres undefined) | -17% [at 35.3 µM] (inactive) | 
25 | CN1Cc2cc(C(=O)N3CCC(C4CCNCC4)CC3)ccc2NC(CC(=O)O)C1=O (centres undefined) | -0.0146% [at 35.3 µM] (inactive) | 
26 | COC(C)(C)CCO | -12.5% (inactive) | 

Assay: A CellTox Green Cytotoxicity Assay to monitor cytotoxicity in HepG2 cells - 40 hour (AID 1224879); note: nearly all actives have a fitted effect of over 40% in size
Settings: CellTox Green fluorescence; series mostly up to 76.8 µM; cytotoxicity increase: at the top concentration
How it was run: as §1

Row | Structure (SMILES) | cytotoxicity increase | Potency
27 | CC(COCCO)OCCO (centres undefined) | -0.286% (inactive) | 
28 | CCC(C)(C)CC | 9.21% (inactive) | 
29 | CC[N+](C)(CC)CCOC(=O)C(O)(c1ccccc1)C1CCCCC1 (centres undefined) | -14.7% [at 35.3 µM] (inactive) | 
30 | CN1CCC(N(Cc2cccs2)c2ccccc2)CC1 |  | 21.3 µM (active)
31 | C=C(C)C(=O)OCC | -0.075% (inactive) | 
32 | C[N+]1(CC2COC(c3ccccc3)(C3CCCCC3)O2)CCCCC1 (centres undefined) | 3.12% [at 35.3 µM] (inactive) | 
33 | NCCCN1CCOCC1 | -1.66% (inactive) | 
34 | CC(=O)[O][Al] | -2.13% (inactive) | 
35 | NC(=O)C(c1ccccc1)(c1ccccc1)[C@@H]1CCN(CCc2ccc3c(c2)CCO3)C1 |  | 23.9 µM (active)
36 | CC(=O)[O][Al][O]C(C)=O | -13.1% (inactive) | 
37 | CCCCOC(=O)CCCCCCCC(=O)OCCCC | -1.32% (inactive) | 
38 | CCCCC(CC)COC(=O)CCCCCCCCC(=O)OCC(CC)CCCC (centres undefined) | -13.7% (inactive) | 
39 | CN(C)CCOC(c1ccccc1)c1ccc(Br)cc1 (centres undefined) |  | 23.9 µM (active)
40 | O=C(OCCCCCCOC(=O)c1ccccc1)c1ccccc1 | 5.71% (inactive) | 
41 | C[Si](C)(CCCN)O[Si](C)(C)CCCN | -0.273% (inactive) | 
42 | CCC(C)O (centres undefined) | -0.704% (inactive) | 
43 | Nc1cccc([N+](=O)[O-])c1 | 0.471% (inactive) | 

Row | Structure (SMILES) | cytotoxicity increase | Potency
44 | NS(=O)(=O)c1ccc(N2CCCCS2(=O)=O)cc1 | -1.54% [at 35.3 µM] (inactive) | 
45 | Cc1ncc(CO)c(C=O)c1O | 1.94% [at 35.3 µM] (inactive) | 
46 | OC[C@H]1O[C@@H](OCCc2ccc(O)cc2)[C@H](O)[C@@H](O)[C@@H]1O | -5.99% [at 35.3 µM] (inactive) | 
47 | Nc1ccc([N+](=O)[O-])c(C(F)(F)F)c1 | -12.5% [at 35.3 µM] (inactive) | 
48 | O=C(O)c1nc(Cl)c(Cl)c(Cl)c1Cl | -7.7% (inactive) | 
49 | CC(C)OC(=O)C(C)N(C(=O)c1ccccc1)c1ccc(F)c(Cl)c1 (centres undefined) | -1.02% (inactive) | 
50 | C[C@@H](c1ncncc1F)C(O)(Cn1cncn1)c1ccc(F)cc1F (some centres undefined) | -3.74% [at 35.3 µM] (inactive) | 
51 | OC(C#CCN1CCCC1)(c1ccccc1)c1ccccc1 | 14.5% [at 35.3 µM] (inactive) | 
52 | CCC(Cl)CCC(Cl)C(Cl)CC(Cl)C(Cl)C(Cl)CCl (centres undefined) | -1.5% (inactive) | 
53 | O=[N+]([O-])c1ccc(NCCO)c(OCCO)c1 | -0.405% (inactive) | 
54 | CC(C)(O)c1ccc(CNC(=O)c2cccnc2Oc2ccc(F)cc2)cc1 | 0.191% (inactive) | 
55 | CC(CSC(=O)c1ccccc1)C(=O)N1C[C@@H](Sc2ccccc2)C[C@H]1C(=O)O (some centres undefined) | -0.523% [at 15.8 µM] (inactive) | 
56 | CCCCC/C=C\C/C=C\CCCCCCCC(=O)NC(C)c1ccccc1 (centres undefined) | -14.3% [at 35.3 µM] (inactive) | 
57 | CN1Cc2cc(C(=O)N3CCC(C4CCNCC4)CC3)ccc2NC(CC(=O)O)C1=O (centres undefined) | -1.17% [at 35.3 µM] (inactive) | 
58 | COc1cc2nc(N(C)CCCNC(=O)C3CCCO3)nc(N)c2cc1OC (centres undefined) | -10.6% [at 35.3 µM] (inactive) | 
59 | COC(C)(C)CCO | -15% (inactive) | 

— PubChem BioAssay (Tox21)
